The values below come from PubChem BioAssay (Tox21).

A number with no mark means an inactive call. Inconclusive results are not listed. The source made the active and inactive calls. Unless noted, calls come from the whole dose curve; as a rule, active = well fitted curve in the direction sought with a large enough effect in the repeat runs; inconclusive = weak or mixed curves; inactive = no such curve, though single readings can be large; an effect the other way counts as inactive or inconclusive.

A short description of assay [1]: qHTS assay to identify small molecule agonists of the hypoxia (HIF-1) signaling pathway - cell viability counter screen (AID 1224844; calls by dose curve; note: % is set by controls: 0 for no effect and ±100 for the full control effect; nearly all actives have a fitted effect of over 50% in size). The method, boiled down:
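Same wells as the HIF-1 reporter screen; ME-180 cells carrying HRE-bla, 17 hr treatment at 37C; CellTiter-Glo luminescence read after 30 min at room temperature.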
(Quantitative high-throughput screening tests each substance at several concentrations.)

Assay [2] can be described thus: qHTS assay to identify small molecule agonists of H2AX (AID 1224845; active = well fitted activation curve with a large enough effect in the signal ratio in the repeat runs, not every such curve was filed as active; the % refers to the signal ratio; note: % is set by controls: 0 for no effect and ±100 for the full control effect). The method, boiled down:
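Wild-type CHO-K1 cells, plated overnight, exposed 3hr at 37C to 15 concentrations (0.76% DMSO final). Lysed, then HTRF anti-pH2AX (S139) cryptate and anti-H2AX-d2 antibodies, 24 hr room temperature; 665/620 nm emission read.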

Assay [3] is described as follows: qHTS assay to identify small molecule agonists of the hypoxia (HIF-1) signaling pathway (AID 1224846; active = well fitted activation curve with a large enough effect in the signal ratio in the repeat runs, not every such curve was filed as active; the % refers to the signal ratio; note: % is set by controls: 0 for no effect and ±100 for the full control effect). A digest of the protocol: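 In ME-180 cells bearing an HRE-bla construct, 17 h treatment with DMSO-dissolved compounds at 37C was followed by CCF4-AM loading to quantify reporter induction.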
Assay [4] in a line: qHTS assay to identify small molecule agonists of H2AX - cell viability counter screen (AID 1224847; calls by dose curve; note: top concentration of the series differs between compounds; % is set by controls: 0 for no effect and ±100 for the full control effect; nearly all actives have a fitted effect of over 30% in size). The method, boiled down:
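CHO-K1 cells plated overnight at 37C, then exposed 3 h at 37C to compounds at 15 concentrations (0.76% DMSO final). Viability by CellTiter-Glo luminescence after 30 min at room temperature.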

A short description of assay [5]: qHTS assay to identify small molecule antagonists of the estrogen related receptor (ERR) signaling pathway from Tox21 library (AID 1224848). Note: potency is the fitted concentration of half-maximal effect; nearly all actives have a fitted effect of over 50% in size. The method, boiled down:
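Compounds dissolved in DMSO are pin-transferred onto ERR reporter cells (2,000 per well) that have settled for 6 h at 37 C. Plates then incubate 18 h at 37 C before ONE-Glo luciferase reagent and a luminescence read 30 min later.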

Assay [6] can be described thus: qHTS assay to identify small molecule agonists of the estrogen related receptor (ERR) signaling pathway from Tox21 library (AID 1224849; calls by dose curve; note: % is set by controls: 0 for no effect and ±100 for the full control effect; nearly all actives have a fitted effect of over 15% in size). Conditions: ERR reporter cell line, ONE-Glo luciferase, 18 h; at 92.4 µM (top of the series) unless noted. A digest of the protocol: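 Reporter cells (ERR, NTP source) treated with Tox21 10K compounds 18 h, 37 C. Readout: ONE-Glo luminescence, 30 min RT.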

Assay [7] is described as follows: qHTS RealTime-Glo MT Cell Viability Assay in HEK293 cells - 32 hour (AID 1224868). Note: top concentration of the series differs between compounds; % is set by controls: 0 for no effect and ±100 for the full control effect; nearly all actives have a fitted effect of over 50% in size. The method, boiled down:
(§1)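 Reads taken at 0, 8, 16, 24, 32 and 40 h from the same wells. HEK293 cells (600/well) carried RealTime-Glo reagents from seeding, with compound added after a 5 h settle at 37 C.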

Assay [8] can be described thus: A CellTox Green Cytotoxicity Assay to monitor cytotoxicity in HEK293 cells - 0 hour (AID 1224869). Note: % is set by controls: 0 for no effect and ±100 for the full control effect; nearly all actives have a fitted effect of over 50% in size. A digest of the protocol:
(§2)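 Homogeneous no-lysis format: HEK293 cell suspension mixed with CellTox Green reagent, seeded, incubated 5 h at 37 C/5% CO2, then dosed by pintool with compound in DMSO.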

Assay [9] is described as follows: A CellTox Green Cytotoxicity Assay to monitor cytotoxicity in HEK293 cells - 40 hour (AID 1224871). Note: % is set by controls: 0 for no effect and ±100 for the full control effect; nearly all actives have a fitted effect of over 45% in size. A digest of the protocol:
as §2

Assay [10] is described as follows: qHTS RealTime-Glo MT Cell Viability Assay in HEK293 cells - 16 hour (AID 1224872). The method, boiled down:
as §1

Assay [11] in a line: qHTS RealTime-Glo MT Cell Viability Assay in HEK293 cells - 40 hour (AID 1224874). Conditions: RealTime-Glo luminescence; max response: hits give low values. The method, boiled down:
(§3)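 Measured as luminescence from the same continuously cultured HEK293 wells at successive time points (0, 8, 16, 24, 32, 40 h) after compound addition. Reagent present from seeding; dosing at 5 h; incubation 37 C.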

Assay [12] in a line: A CellTox Green Cytotoxicity Assay to monitor cytotoxicity in HEK293 cells - 24 hour (AID 1224875). Note: % is set by controls: 0 for no effect and ±100 for the full control effect; nearly all actives have a fitted effect of over 45% in size. The method, boiled down: as §2
A short description of assay [13]: A CellTox Green Cytotoxicity Assay to monitor cytotoxicity in HepG2 cells - 16 hour (AID 1224876). Note: % is set by controls: 0 for no effect and ±100 for the full control effect; nearly all actives have a fitted effect of over 45% in size. The method, boiled down:
(§4)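 Fluorescent DNA-binding dye, 600 HepG2 cells/well, 5 h preincubation then compound in DMSO; same plates read at 0–40 h, 37 C.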

Assay [14] is described as follows: A CellTox Green Cytotoxicity Assay to monitor cytotoxicity in HepG2 cells - 24 hour (AID 1224878). Note: % is set by controls: 0 for no effect and ±100 for the full control effect; nearly all actives have a fitted effect of over 45% in size. A digest of the protocol: as §4
A short description of assay [15]: A CellTox Green Cytotoxicity Assay to monitor cytotoxicity in HepG2 cells - 40 hour (AID 1224879). Note: % is set by controls: 0 for no effect and ±100 for the full control effect; nearly all actives have a fitted effect of over 40% in size. A digest of the protocol:
as §4

The nature of assay [16]: qHTS RealTime-Glo MT Cell Viability Assay in HepG2 cells - 24 hour (AID 1224867). The method, boiled down: (§5)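 HepG2 suspension premixed with RealTime-Glo reagents is plated at 600 cells per well and left 5 h at 37 C/5% CO2. Compounds in DMSO then go in, and bioluminescence reflecting viable cell number is recorded over 40 h.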
The nature of assay [17]: qHTS RealTime-Glo MT Cell Viability Assay in HepG2 cells - 40 hour (AID 1224870). The method, boiled down: (§6)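 HepG2 cells (600/well) mixed with RealTime-Glo MT reagent, settled 5 h at 37 C/5% CO2 before compound addition. Nonlytic NanoLuc luminescence from viable-cell prosubstrate reduction read repeatedly during 40 h treatment at 37 C.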
Assay [18] is described as follows: qHTS RealTime-Glo MT Cell Viability Assay in HepG2 cells - 8 hour (AID 1224873). Note: % is set by controls: 0 for no effect and ±100 for the full control effect; nearly all actives have a fitted effect of over 55% in size. The method, boiled down: as §6
Assay [19] is described as follows: qHTS RealTime-Glo MT Cell Viability Assay in HepG2 cells - 32 hour (AID 1224877). Note: % is set by controls: 0 for no effect and ±100 for the full control effect; nearly all actives have a fitted effect of over 55% in size. The method, boiled down: as §5
Assay [20] in a line: qHTS RealTime-Glo MT Cell Viability Assay in HEK293 cells - 0 hour (AID 1224880). A digest of the protocol: as §3

For `O=C(O)c1cccc(N(Cc2cccnc2)c2ccc(OC(F)F)c(OC(F)F)c2)c1`, the Potency result in assay [1], in assay [2], in [4], in assay [7], in assay [8] and in assay [9] was “inactive” each time. The Potency result in [10], in assay [12], in assay [13], in [14] and in assay [15] was “inactive” in each case. Further, in [3], the compound was classed as inactive. For the same compound, in assay [5], the Potency was 61.1 µM (active). Further, in assay [6], the activity change, positive = activation is -33.2%. For the same compound, the max response in assay [11] was -2.06%.

With `CCN1CCC[C@H]1CNC(=O)c1c(OC)ccc(Br)c1OC`, the Potency result in assay [1], in assay [2], in [4], in [16], in [7] and in [8] was “inactive” in each case. Besides, the Potency entry in [17], in assay [9], in assay [10], in assay [18], in assay [12] and in assay [13] was “inactive” throughout. The Potency entry in [19], in [14], in assay [15] and in [20] was “inactive” throughout. Further, the compound was called inactive in assay [3]. Moreover, the max response in assay [11] is 12.2%.

`CCCCCCCCCCCCCCCC(=O)OC/C=C(C)/C=C/C=C(C)/C=C/C1=C(C)CCCC1(C)C`: the Potency entry in assay [1], in assay [2], in [4], in assay [16], in assay [8] and in [17] was “inactive” each time. The Potency entry in [9], in assay [10], in [18], in [12], in assay [13] and in assay [19] was “inactive” in each case. The Potency entry in assay [14], in [15] and in [20] was “inactive” in each case. Also, the call in [3] was inactive. For the same compound, the max response in [11] is -5.46%.

Consider `Cc1ncsc1CCO`, for which the Potency entry in assay [1], in assay [2], in assay [4], in [16], in assay [8] and in assay [17] was “inactive” throughout. For the same compound, the Potency entry in [9], in assay [10], in [18], in [12], in assay [13] and in [19] was “inactive” throughout. Besides, the Potency result in assay [14], in assay [15] and in [20] was “inactive” throughout. For the same compound, the compound was called inactive in [3]. The max response in assay [11] was 14.2%.

For the compound `OCCC1CCCCN1` (configuration not stated), the Potency entry in [1], in assay [2], in [4], in [16], in [8] and in assay [17] was “inactive” each time. The Potency result in assay [9], in assay [10], in assay [18], in assay [12], in assay [13] and in assay [19] was “inactive” in each case. Besides, the Potency entry in assay [14], in [15] and in assay [20] was “inactive” each time. Further, in assay [3], the outcome was inactive. In assay [11], the max response is -19.6%.

As to `CN(C)CCCNCCCN`, the Potency entry in [1], in assay [2], in assay [4], in [16], in assay [8] and in [17] was “inactive” in each case. The Potency result in assay [9], in assay [10], in assay [18], in assay [12], in [19] and in assay [20] was “inactive” throughout. In addition, in [3], the result was inactive. The max response in assay [11] is 24.4%.

In the case of `CC[C@@H]1C[C@H](N(Cc2cc(C(F)(F)F)cc(C(F)(F)F)c2)C(C)=O)c2cc(C(F)(F)F)ccc2N1C(=O)OC(C)C`, the Potency result in assay [1], in assay [2], in assay [4], in assay [16], in assay [8] and in assay [17] was “inactive” throughout. Further, the Potency result in assay [9], in [10], in assay [18], in assay [12], in assay [13] and in assay [19] was “inactive” each time. In addition, the Potency result in assay [14], in [15] and in [20] was “inactive” each time. Besides, the outcome in [3] was inactive. Besides, the max response in assay [11] is -22.8%.

Regarding `O=c1c2ccccc2nnn1CCl`, the Potency result in [1], in [2], in [4], in assay [16], in assay [8] and in assay [17] was “inactive” throughout. Further, the Potency result in assay [9], in assay [10], in [18], in assay [12], in assay [13] and in assay [19] was “inactive” each time. The Potency result in [14], in [15] and in assay [20] was “inactive” throughout. Besides, the outcome in assay [3] was inactive. In addition, the max response in assay [11] was 10.3%.
